SRC1 TRFRET art – TR-FRET artefact, counter-screen to PPARgamma/SRC-1 agonist assay; TR-FRET ratio at 8 µM; AID 1051; 0.34% of 99,000 active; TR-FRET detection artefact counter-screen, emission ratio; active compounds read high; in the data active = TR-FRET ratio above about 2300
PPARg SRC1 recr – agonists of human PPARgamma SRC-1 coactivator recruitment; P37231; PPARgamma-SRC-1 coactivator recruitment biochemical assay; activation, % at 8 µM; 0.41% of 200,000 active; in the data active = activation above about 19%;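 also: 0% = DMSO and 100% = reference agonist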
SRC3 TRFRET art – TR-FRET artefact, counter-screen to PPARgamma/SRC-3 agonist assay. PPARgamma/SRC-3 format; active compounds read high. TR-FRET ratio at 8 µM. 0.39% of 99,000 active. AID 1048; in the data active = TR-FRET ratio above about 2000
PPARg SRC2 recr – PPARgamma-driven SRC-2 recruitment agonism; P37231; PPARgamma LBD-SRC-2 recruitment, biochemical; activation, % at 8 µM; 0.34% of 200,000 active; AID 1032;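 also: 0% = vehicle and 100% = reference agonist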
SRC2 TRFRET art – TR-FRET artefact, counter-screen to PPARgamma/SRC-2 agonist assay; active compounds read high; TR-FRET ratio at 8 µM; 0.4% of 200,000 active; AID 1049; in the data active = TR-FRET ratio above about 2000
PPARg SRC3 recr – promotes SRC-3 coactivator recruitment by human PPARgamma; 0.26% of 200,000 active; AID 731; activation, % at 8 µM; biochemical PPARgamma/SRC-3 coactivator recruitment assay; in the data active = activation above about 23%;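 also: 0% = DMSO and 100% = reference agonist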
PPARg SRC2 ag – confirmation of agonists of SRC-2 recruitment by human PPARgamma. shares compounds with PPARg SRC3 recr. 52% of 790 active. activation, % at 8 µM. biochemical SRC-2 recruitment by PPARgamma;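 also: 0% = vehicle alone and 100% = reference agonist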
PPARg SRC1 conf – human PPARgamma SRC-1 recruitment agonism, confirmation. shares compounds with PPARg SRC3 recr. PPARgamma–SRC-1 coactivator recruitment biochemical assay. activation, % at 8 µM. 43% of 790 active. AID 1300; in the data active = activation above about 20%;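 also: 0% = vehicle wells and 100% = reference agonist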
PPARg SRC3 conf – human PPARgamma SRC-3 recruitment agonism, confirmation | AID 1301 | activation, % at 8 µM | 29% of 790 active | biochemical PPARgamma-SRC-3 coactivator recruitment, agonist mode | shares compounds with PPARg SRC3 recr; in the data active = activation above about 24%;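 also: 0% = vehicle wells and 100% = reference agonist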
Active calls of the source: *; / = no result shown. This is a sample that favours compounds with a hit; in the whole collection about 0.9% have one here. Rule as the data show it, unless noted: active = activation above about 22%; inactive = the rest.

SMILES | SRC1 TRFRET art | PPARg SRC1 recr | SRC3 TRFRET art | PPARg SRC2 recr | SRC2 TRFRET art | PPARg SRC3 recr | PPARg SRC2 ag | PPARg SRC1 conf | PPARg SRC3 conf
CC(C)(C)c1ccc(C(=O)NCC(=O)OCc2ccc([N+](=O)[O-])cc2)cc1 | 1623 | 5.1 | 1807 | 1.2 | 1797 | 5.7 | / | / | /
CCOC(=O)CSc1nc2c(sc3ccc([N+](=O)[O-])cc32)c(=O)n1Cc1ccco1 | 1586 | 0.2 | 1433 | -7.9 | 1464 | -1.3 | / | / | /
CCOC(=O)c1sc(C)c2c1NC1(CCCCC1)NC2=O | / | 3.4 | / | 1.6 | 1524 | 2.2 | / | / | /
CCC(C)(C(=O)Nc1ccccc1C)N(C(=O)CNC(C)=O)c1ccccc1C (configuration not stated) | 1824 | -2.2 | 1488 | -1.4 | 1611 | -3.1 | / | / | /
Cn1c(=O)cc(SCC(=O)N2CCCC2)c2ccc(Cl)cc21 | / | 71.6* | / | 87.2* | 3299* | 86.8* | 42.2* | 29.1* | 30.3*
COc1ccc(CC(=O)NNS(=O)(=O)c2ccc(F)cc2)cc1OC | 1693 | 0.0 | 1459 | -4.3 | 1712 | 3.8 | / | / | /
Cc1ccccc1N1C(=O)CC(Sc2nnc(-c3ccccc3)o2)C1=O (configuration not stated) | / | 42.4* | / | 43.0* | 1855 | 56.6* | 48.2* | 36.0* | 31.5*
CCSc1ccccc1C(=O)N1CCN(Cc2ccc3c(c2)OCO3)CC1 | / | 0.4 | / | 3.5 | 1434 | 8.1 | / | / | /
CCOc1ccc(S(=O)(=O)N(C)c2ccc(OCC(=O)Nc3nc(-c4cc(OC)ccc4OC)cs3)cc2)cc1 | 2860* | 24.6* | 2621* | 26.2* | 2453* | 17.6 | 31.7* | 26.0* | 21.5
Cc1ccc(S(=O)(=O)N2CCCOC2CNC(=O)C(=O)NCCc2c[nH]c3ccccc23)cc1 (configuration not stated) | 1841 | 2.8 | 1706 | -1.9 | 1567 | 3.1 | / | / | /
Fc1ccccc1CSc1ncnc2c1oc1ccccc12 | / | 45.6* | / | 18.9 | 2035* | 50.8* | 48.8* | 38.0* | 32.2*
CCN(CC)S(=O)(=O)c1ccc(C(=O)NNC(=O)C2CCN(S(=O)(=O)c3ccc(Cl)cc3)CC2)cc1 | 1785 | -0.5 | 1523 | 0.1 | 1403 | -0.6 | / | / | /
CCOC(=O)c1sc(NC(=O)c2ccco2)nc1-c1ccccc1 | / | 26.4* | / | 3.7 | 1718 | 31.8* | 31.7* | 19.5 | 17.3
CCOC(=O)c1sc2ncnc(NCc3ccco3)c2c1C | / | 9.2 | / | 22.8* | 1926 | 30.0* | 18.7 | 15.9 | 10.1
CCOc1ccc2c(c1)nc(SCC(=O)c1cccs1)n2C | / | 3.4 | / | 6.5 | 1436 | 5.1 | / | / | /
Cc1cccc(OCCOc2ccccc2C=C(C#N)C#N)c1 | 1616 | -6.8 | 1368 | -6.5 | 1559 | -2.5 | / | / | /
Fc1ccc(-c2nnsc2Sc2ccccn2)cc1 | 1838 | 11.4 | 6319* | 145.1* | 3478* | 58.1* | 34.5* | 34.6* | 15.8
COc1cc(C(=O)NCCC(C)C)ccc1OCc1ccc(Cl)cc1Cl | 1879 | 48.0* | 1559 | 14.5 | 1605 | 46.5* | 17.8 | 45.4* | 38.1*
O=C(O)C1=C[C@@H](c2csc3ccccc23)C[C@@H](OCc2ccc(CO)cc2)O1 | 1697 | 1.1 | 1610 | 5.9 | 1553 | 4.1 | / | / | /
O=C(O)CSc1nc(-c2ccccc2)nc2c1oc1ccccc12 | / | 8.2 | / | 3.2 | 1647 | 11.6 | / | / | /
Cc1ccccc1S(=O)(=O)Nc1nc2ccccc2nc1N1CCOCC1 | / | 25.5* | / | 26.6* | 2102* | 33.8* | 43.4* | 37.3* | 27.9*
COC(=O)Cn1c(=NC(=O)c2cc(-c3cccs3)nc3ccccc23)sc2cc(S(N)(=O)=O)ccc21 | 1658 | 3.9 | 1741 | 4.9 | 1499 | 2.5 | / | / | /
O=c1c2oc3ccccc3c2ncn1Cc1cccc(Cl)c1 | 1630 | 3.4 | 1540 | -2.5 | 1416 | -0.3 | / | / | /
COC(=O)c1cc(Cl)c(NC(=O)c2cc3ccccc3o2)cc1OC | / | 96.8* | / | 50.1* | 3198* | 105.1* | 58.7* | 52.8* | 40.0*
COC(=O)c1ccccc1CON1C(=O)C(C)(C)N(OCc2ccccc2C(=O)OC)C(=O)C1(C)C | / | -5.6 | / | 3.5 | 1474 | 0.9 | / | / | /
SMILES | SRC1 TRFRET art | PPARg SRC1 recr | SRC3 TRFRET art | PPARg SRC2 recr | SRC2 TRFRET art | PPARg SRC3 recr | PPARg SRC2 ag | PPARg SRC1 conf | PPARg SRC3 conf
O=C(NCc1n[nH]c(=S)n1-c1ccc(Br)cc1)c1ccc(S(=O)(=O)N2CCCC2)cc1 | 1793 | 5.1 | 1545 | 3.1 | 1416 | 0.3 | / | / | /
Cn1c(=O)cc(SCC(=O)N2CCN(Cc3ccc4c(c3)OCO4)CC2)c2ccccc21 | / | 49.5* | / | 33.0* | 2161* | 72.0* | 25.0* | 12.3 | 18.0
COC(=O)c1c(C(=O)OC)c2cc(C)ccn2c1Cl | / | 5.6 | / | 8.7 | 1615 | 2.9 | / | / | /
COc1ccc(OCC(=O)NNC(=O)CCc2ccccc2)cc1 | 1505 | -11.2 | 1553 | -1.9 | 1544 | -2.6 | / | / | /
[2H]c1c([2H])c([2H])c(C(=O)c2sc(N3CCCCCC3)nc2-c2ccccc2)c([2H])c1[2H] | / | 13.4 | / | 16.6 | 1896 | 28.2* | 15.9 | 11.7 | 10.0
COc1ccc(N)c2c1C(=O)c1ccccc1C2=O | 2519* | 23.0* | 2262* | 33.6* | 1893 | 27.1* | 25.3* | 22.7* | 20.1
Cc1ccc(-n2c(-c3ccccc3)n[nH]c2=S)cc1 | / | 19.6* | / | 35.5* | 2299* | 27.2* | 35.4* | 27.5* | 25.7*
CCn1c(=O)n(CCOC)c(=O)c2c3c(sc21)CCCC3 | / | 4.7 | / | 2.8 | 1709 | -2.8 | / | / | /
CC(NC(=O)CCN1C(=O)c2ccccc2C1=O)c1ccc2c(c1)CCCC2 (configuration not stated) | 1977 | 5.7 | 1713 | 15.4 | 1637 | 2.1 | / | / | /
O=[N+]([O-])c1cc(Br)c(O)c(C=Nc2ccc(N3CCOCC3)cc2)c1 | 2849* | 61.2* | 2532* | 64.4* | 2845* | 45.4* | 11.4 | 15.7 | 8.6
Cc1cc(Oc2cc(N)cc([N+](=O)[O-])c2)ccc1Cl | 1771 | 0.4 | 1425 | 2.2 | 1666 | -1.8 | / | / | /
Cc1ccc(C2C(C(=O)c3ccco3)=C(O)C(=O)N2c2nnc(C)s2)cc1 (configuration not stated) | / | 24.1* | / | 19.9 | 1957 | 33.7* | 13.9 | 12.1 | 10.3
Cc1cccc(N=C2NC(=O)S/C2=C\c2ccco2)c1 | 2337* | 21.5* | 1601 | 12.5 | 1634 | -0.9 | 5.8 | 9.2 | 4.2
COc1cccc(C2C3=C(CCCC3=O)Nc3[nH]n(-c4ccccc4)c(=O)c32)c1 (configuration not stated) | 1713 | -1.0 | 1360 | 9.9 | 1591 | 7.2 | / | / | /

Screens from PubChem BioAssay.
